47 molecules from PMC4336329 (PLoS ONE, 2015) can be followed below.

Screen size: about 310,000 compounds; about 14,000 (4.5%) showed an effect of 50% or more. Effects have a minus sign here. This excerpt belongs to a sample that is enriched for strong results.
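Further: peak tail current of the secondary pulse compared with the same well before compound.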

The experiment deals with human ether-à-go-go-related gene (hERG) potassium channel (human, UniProt Q12809). The experiment can be described thus: primary screen, population patch clamp on CHO cells stably expressing hERG; higher = less effect of the substance.
Sequence of human ether-à-go-go-related gene (hERG) potassium channel (Q12809 whole entry, looked up): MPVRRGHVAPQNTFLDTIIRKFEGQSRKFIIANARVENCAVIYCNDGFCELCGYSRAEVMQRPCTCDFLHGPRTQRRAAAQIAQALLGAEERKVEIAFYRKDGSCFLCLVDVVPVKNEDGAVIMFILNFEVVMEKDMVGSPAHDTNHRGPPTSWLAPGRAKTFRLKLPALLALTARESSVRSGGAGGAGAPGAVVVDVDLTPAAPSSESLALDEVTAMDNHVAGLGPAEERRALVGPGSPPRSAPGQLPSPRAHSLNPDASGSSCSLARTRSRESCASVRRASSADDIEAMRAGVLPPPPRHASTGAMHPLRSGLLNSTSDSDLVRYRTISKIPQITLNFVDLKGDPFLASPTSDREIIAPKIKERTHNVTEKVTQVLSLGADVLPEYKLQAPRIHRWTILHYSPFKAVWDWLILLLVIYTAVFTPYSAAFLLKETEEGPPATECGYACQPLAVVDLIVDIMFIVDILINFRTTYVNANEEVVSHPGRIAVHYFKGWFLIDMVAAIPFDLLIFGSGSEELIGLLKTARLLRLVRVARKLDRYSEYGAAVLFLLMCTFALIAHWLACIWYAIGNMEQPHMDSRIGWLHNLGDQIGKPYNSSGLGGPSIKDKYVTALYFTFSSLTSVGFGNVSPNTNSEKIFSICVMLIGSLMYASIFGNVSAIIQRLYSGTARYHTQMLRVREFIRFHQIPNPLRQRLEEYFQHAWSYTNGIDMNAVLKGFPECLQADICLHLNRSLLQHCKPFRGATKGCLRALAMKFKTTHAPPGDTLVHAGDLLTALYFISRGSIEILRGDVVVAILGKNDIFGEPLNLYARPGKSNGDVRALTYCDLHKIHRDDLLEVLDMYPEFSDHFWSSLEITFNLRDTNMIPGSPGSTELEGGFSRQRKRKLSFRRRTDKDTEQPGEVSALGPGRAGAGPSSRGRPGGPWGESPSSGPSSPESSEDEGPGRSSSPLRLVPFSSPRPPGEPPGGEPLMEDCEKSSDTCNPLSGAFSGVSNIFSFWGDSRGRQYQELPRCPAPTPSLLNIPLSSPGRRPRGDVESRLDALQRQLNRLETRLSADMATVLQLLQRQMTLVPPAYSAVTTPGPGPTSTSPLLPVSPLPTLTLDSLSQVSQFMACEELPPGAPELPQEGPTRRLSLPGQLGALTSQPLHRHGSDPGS
Turning to `O=C(C(=O)N1CCOCC1)c1c[nH]c2ccccc12`, the “hERG current change (%, negative = inhibition) at 10uM” value is reported as 18.3%.
In the case of `COc1cccc2c(C)cc(N3CCCCCC3)nc12`, the “hERG current change (%, negative = inhibition) at 10uM” value was -52.9%.
To `COc1ccc(C(=O)Nc2cc(C)on2)cc1OC` belongs 10%; to `O=C(NCC1(N2CCOCC2)CCCCC1)c1ccc(Cl)c(S(=O)(=O)NCc2ccco2)c1`, -52.1%; to `Cc1cc(C)nc(/N=C(\N)Nc2ccccc2-c2ccccc2)n1`, -43.2%.
As to `O=C(O)C1CCN(C(=O)OCc2ccccc2)CC1`, the “hERG current change (%, negative = inhibition) at 10uM” value is listed as 13.8%.
To `Cc1cc(N2CCCCC2)nc2c(C)cccc12` belongs 15%; to `Nc1ccccc1NC(=O)NC(=O)c1ccccc1`, 12.5%.
To `Cn1c(COc2cccc3cccnc23)nnc1SCC(=O)O` belongs 9.13%.
Take `COc1ccc(CNC(=O)Cn2ncn3cccc3c2=O)cc1`: the “hERG current change (%, negative = inhibition) at 10uM” value is given as 3.12%.
Turning to `O=C(CCCC(=O)N(CC(=O)NC1CCCC1)Cc1ccc2c(c1)OCO2)Nc1ccccn1`, the “hERG current change (%, negative = inhibition) at 10uM” value is reported as -26.5%.
In the case of `O=C(NCc1ccccc1)C1CC(=O)N(C2CCCCC2)C1` (centres unmarked) it was 17.8%.
`COc1ccc(CC(=O)N2CCN(c3ccc(F)cc3)CC2)cc1`: the “hERG current change (%, negative = inhibition) at 10uM” value was determined as 1.52%.
Turning to `COc1ccc(C(=O)Nc2cccc(-c3ccc4nncn4n3)c2)cc1OC`, the “hERG current change (%, negative = inhibition) at 10uM” value is 8.84%.
As to `COc1cccc(NC(=O)NCCCN2CCN(c3ccc(F)cc3)CC2)c1`, the “hERG current change (%, negative = inhibition) at 10uM” value is reported as -73.2%.
Regarding `CCn1nc(-c2ccccc2)nc2c(=O)n(C)c(=O)nc1-2`, the “hERG current change (%, negative = inhibition) at 10uM” value is listed as -27.6%.
To `CCNC(=S)Nc1ccc(Cl)cc1Cl` belongs -14%; to `CCc1ccc2c(c1)C(c1cccs1)=NNC(c1cccnc1)=N2`, -48.6%.
On to `Cc1nn(-c2ccc(Cl)cc2Cl)c(=O)c2ccccc12`, for which the “hERG current change (%, negative = inhibition) at 10uM” value is listed as -11.3%.
In the case of `Cc1cc(NC(=O)c2ccc3c(c2)OCCO3)ccc1NC(=O)c1ccco1` it was 8.5%; in that of `CC(NC(=O)COC(=O)CCNC(=O)c1ccco1)C12CC3CC(CC(C3)C1)C2` (centres unmarked), 0.656%.
Consider `CCCC1=Nc2cc(C(=O)NCc3ccco3)ccc2Sc2ccccc21`, for which the “hERG current change (%, negative = inhibition) at 10uM” value is given as 1.84%.
Turning to `CCC(=O)/C=C1/Sc2ccccc2N1CC`, the “hERG current change (%, negative = inhibition) at 10uM” value is 7.66%.
In the case of `COc1ccc(CNC(=O)C(c2ccc(C)o2)N(C(=O)c2csnn2)c2ccc(C(C)C)cc2)cc1` (centres unmarked), the “hERG current change (%, negative = inhibition) at 10uM” value was -42.9%.
Consider `CC(C)NC(=O)C(=O)NCCN1CCN(S(=O)(=O)c2ccc(Cl)cc2)CC1`, for which the “hERG current change (%, negative = inhibition) at 10uM” value is -33.3%.
Regarding `Cc1cccc(NC(=O)CN2C(=O)N/C(=C\c3ccc(N4CCOCC4)cc3)C2=O)c1`, the “hERG current change (%, negative = inhibition) at 10uM” value was 9.92%.
To `O=C(NCc1ccc(Cl)c(Cl)c1)c1ccc2c(c1)OCO2` belongs -10.7%.
To `CCOc1cccc(CN2CCN(Cc3ccc(C)o3)C(CCO)C2)c1O` (centres unmarked) belongs -13.1%; to `Cn1[nH]c(-c2ccccc2)c(/C=N/O)c1=O`, -15.1%; to `O=C(CCn1cccn1)N1CCCC(N2CCN(c3cccc(C(F)(F)F)c3)CC2)C1` (centres unmarked), -53.6%.
`Cl.O=C(c1ccco1)N1CCN(C(c2ccccc2Cl)c2nnnn2CC2CCCO2)CC1` (centres unmarked): the “hERG current change (%, negative = inhibition) at 10uM” value is recorded as -12.3%.
Consider `CCc1nn(C(C)C(=O)Nc2cccc(C)c2C)c(=O)c2cc3occc3n12` (centres unmarked), for which the “hERG current change (%, negative = inhibition) at 10uM” value is listed as -0.753%.
For `Cc1ccc(-c2cc(C(=O)NCCCn3ccnc3)c3cc(Br)ccc3n2)o1`, the “hERG current change (%, negative = inhibition) at 10uM” value is reported as -73.8%.
To `COc1ccc(NS(=O)(=O)c2cccc(C(=O)N3CCC3)c2)cc1` belongs 10.5%; to `CCc1ccc(N(CC(=O)NC2CCCC2)S(=O)(=O)c2c(C)noc2C)cc1`, -7.76%.
Turning to `COc1ccc(Cn2c(=O)c3[nH]cnc3n(-c3ccccc3C)c2=O)cc1`, the “hERG current change (%, negative = inhibition) at 10uM” value amounted to 7.7%.
Regarding `Cc1nc(C(=O)Nc2ccc(Cl)cc2)nn1-c1ccc([N+](=O)[O-])cc1`, the “hERG current change (%, negative = inhibition) at 10uM” value is -58.6%.
Turning to `Cc1cccc(CN2CCC(C(=O)Nc3cccc(-c4cccc(F)c4)c3)CC2)n1`, the “hERG current change (%, negative = inhibition) at 10uM” value is given as -74%.
To `CN(c1ccccc1)S(=O)(=O)c1cccc(NC(=O)COC(=O)C2CCCCC2)c1` belongs 13.7%.
As to `COc1ccccc1OCc1ccc(C(=O)c2ccccc2)cc1`, the “hERG current change (%, negative = inhibition) at 10uM” value is 17.1%.
With `O=C(Nc1sc2c(c1C(=O)NCC(O)CO)CCCC2)c1ccccc1` (centres unmarked), the “hERG current change (%, negative = inhibition) at 10uM” value stood at 6.02%.
In the case of `Cc1ccc(CCNC(=O)c2nn(C)c3c2CS(=O)(=O)c2ccccc2-3)cc1` it was -39.7%; in that of `CCCNS(=O)(=O)c1ccc(CCC(=O)N2CCOCC2)cc1`, 3.77%; in that of `CCN1/C(=C2\C(=O)N(C)C(=S)N2C)C=Cc2cc(C)ccc21`, -33.4%.
In the case of `Cc1ccccc1S(=O)(=O)Cc1ccc(C(=O)NCCCN2CCC(C)CC2)o1` it was -36.2%.
To `CC(=O)Nc1cccc(NC(=O)CSc2nccn2Cc2ccc(F)cc2)c1` belongs 0.742%; to `O=C(c1ccco1)N1CCN(Cc2cccc(C(F)(F)F)c2)CC1`, -5.15%.
